Inconclusive results are not listed. Where a call stands in place of a potency, no number is given. Activity calls are given as the source filed them. Calls follow the shape of the dose curve; as a rule, active = well fitted cell-killing curve with a large enough effect; inconclusive = small, poorly fitted or top-dose-only effect, or effect the other way; inactive = flat fitted curve, though single readings scatter.
Potency is read from the fitted curve at half-maximal effect.

The assay has as its system Tov-21-G. Description: Primary qHTS to identify gynecologic anti-cancer compounds using libraries of approved drugs and bioactive compounds (AID 1345084). Also: nearly all actives have a fitted effect of over 55% in size. The settings on record: Gynecologic cancer cell panel viability, ATPlite luminescence, 48 h; series mostly up to 57.5 µM. A digest of the protocol: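 ATP-based viability (ATPlite), 1,000 cells/well, 16 h pre-incubation, 48 h compound at 37 C, 5% CO2, 15 min RT before read.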
(qHTS replaces the single test concentration by a dilution series.)
Consider `CN=C(NC#N)NCCSCc1csc(N=C(N)N)n1`, for which the Potency entry is “inactive”. The result for `CCCCOc1ccc(C(=O)CCN2CCCCC2)cc1` reads “inactive”; that for `CC(=O)c1ccc2c(c1)N(CCCN1CCC(CCO)CC1)c1ccccc1S2`, “inactive”. With `COc1c2occc2c(OC)c2c(=O)cc(C)oc12` the entry was “inactive”; with `C#C[C@]1(OC(C)=O)CC[C@H]2[C@@H]3CCC4=C[C@@H](OC(C)=O)CC[C@@H]4[C@H]3CC[C@@]21C`, “inactive”; with `COCc1c(C(C)C)nc(C(C)C)c(/C=C/[C@@H](O)C[C@@H](O)CC(=O)O)c1-c1ccc(F)cc1`, 7.08 µM (active). As for `COc1ccc(OC)c(C(O)CNC(=O)CN)c1` (stereo unspecified), the Potency entry was “inactive”. As for `CCCCC(CC)CN=C(N)NC(N)=NCCCCCCN=C(N)NC(N)=NCC(CC)CCCC` (stereo unspecified), the Potency was 17.8 µM (active). As to `CC(C)(C(=O)c1cccnc1)c1cccnc1`, the Potency result is “inactive”. With `c1ccc(-c2ccc(C(c3ccccc3)n3ccnc3)cc2)cc1` (stereo unspecified), the Potency entry was “inactive”. With `O=c1c(-c2ccccc2)c1-c1ccccc1` the entry was “inactive”; with `C[C@]12CCC(=O)C=C1[C@@H]1C[C@@H]1[C@H]1[C@@H]3[C@@H]4C[C@@H]4[C@@]4(CCC(=O)O4)[C@@]3(C)CC[C@@H]12`, “inactive”; with `CCCCCCCCCCCCCCCCOP(=O)([O-])OCC[N+](C)(C)C`, 25.1 µM (active).

In the case of `C[n+]1c2cc(N)ccc2cc2ccc(N)cc21` (tested in a mixture with another compound), the Potency was 28.2 µM (active). With `CN(C)C(=S)SC(=S)N(C)C`, the Potency is 8.91 µM (active). Turning to `CN1CCN(CCCN2c3ccccc3Sc3ccc(S(=O)(=O)N(C)C)cc32)CC1`, the Potency entry was “inactive”. With `O=C1[C@H]2CCCC[C@H]2C(=O)N1CCCCN1CCN(c2nsc3ccccc23)CC1` the entry was “inactive”; with `C[C@H](O)C(=O)Nc1c(I)c(C(=O)NC(CO)CO)c(I)c(C(=O)NC(CO)CO)c1I`, “inactive”. With `Cc1c(C)n(CCN(C)C)c2ccc(C(=O)OCCN(C)C)cc12`, the Potency entry was “inactive”.

For the molecule `CN(C/C=C/c1ccccc1)Cc1cccc2ccccc12`, the Potency entry was “inactive”. For `COc1cc2c(cc1OC)C(=O)C(CC1CCN(Cc3ccccc3)CC1)C2` (stereo unspecified), the Potency result is “inactive”.

With `Nc1ccn([C@@H]2O[C@H](CO)[C@@H](O)C2(F)F)c(=O)n1`, the Potency result is “inactive”. In the case of `c1ccc(OCc2ccc(CCCN3CCOCC3)cc2)cc1`, the Potency entry is “inactive”.

For `Cc1cccn2c(=O)c(-c3nnn[nH]3)cnc12`, the Potency entry was “inactive”.

Regarding `CCN(CC)C(=O)/C(C#N)=C/c1cc(O)c(O)c([N+](=O)[O-])c1`, the Potency result was “inactive”. With `CC(=O)N(O)CCCCCNC(=O)CCC(=O)N(O)CCCCCNC(=O)CCC(=O)N(O)CCCCCN`, the Potency result was “inactive”. `CCCCCCCCCCCCCCCC[N+](C)(C)CC`: the Potency is 10 µM (active).

For `O=C(CCCN1CCC(O)(c2ccc(Br)cc2)CC1)c1ccc(F)cc1`, the Potency result is “inactive”. `CCOc1ccc(Cc2nccc3cc(OCC)c(OCC)cc23)cc1OCC`: the Potency entry was “inactive”. On to `CCOc1ccc2nc3cc(N)ccc3c(N)c2c1`, for which the Potency result was “inactive”. Regarding `CCC(C(=O)OCCN(CC)CC)c1ccccc1` (stereo unspecified), the Potency result was “inactive”.

(Values after PubChem BioAssay (NCATS).)
